The values that follow come from PubChem BioAssay (Tox21).

Inconclusive results are not listed. A call without a number means that no potency is given here. Calls of active or inactive are those of the source. Calls come from the whole dose curve; as a rule, active = well fitted activation curve with a large enough effect in the repeat runs; inconclusive = weak or mixed curves; inactive = flat fitted curve, though single readings scatter.
Potency is the fitted concentration of half-maximal effect.

A short description of this test: A CellTox Green Cytotoxicity Assay to monitor cytotoxicity in HEK293 cells - 8 hour (AID 1224884). Note: nearly all actives have a fitted effect of over 35% in size. Conditions: CellTox Green fluorescence; series mostly up to 76.8 µM. The source says:
National Center for Advancing Translational Sciences [NCATS]
NIH Chemical Genomics Center [NCGC]
U.S. Environmental Protection Agency [EPA]
National Institutes of Environmental Health Sciences [NIEHS]
National Toxicology Program [NTP]
Cell-based models are critical for drug discovery. Determining the natural cytotoxic effects resulting from test compounds is an essential research activity. A CellTox Green Cytotoxicity Assay to monitor cytotoxicity in real time of continues cell culture during 40 hours of the compound treatment was used to screen Tox21 10K library compounds in Hek293 cells. CellTox Green Cytotoxicity Assay is a nonlytic, homogeneous, biofluorescent method to measure cytotoxicity in cell culture after experimental manipulation. The assay system uses a proprietary asymmetric cyanine dye that is excluded from viable cells but preferentially stains the dead cell's DNA. […] Viable cells produce no appreciable increases in fluorescence. Therefore, the fluorescence signal produced by the binding interaction with dead cell DNA is proportional to cytotoxicity.
The mixture of Hek293 cell suspension and reagents were dispensed at 600cells/6 ul/well in 1536-well tissue culture treated black solid bottom plates using a Multidrop dispenser. After the assay plates were incubated at a 37 C/5% CO2 incubator for 5 hours, 23 nL of compounds dissolved in DMSO, positive and negative controls was transferred to the assay plate by a pintool work station. The plates were incubated at 37 C for 40 hours. The fluorescence intensity were measured at 0h, 8h, 16h, 24h, 32h and 40h time points using ViewLux plate reader during compound treatment.
For `C[C@H]1CNCCc2ccc(Cl)cc21`, the Potency result is “inactive”.

For the compound `CC(C)O.CC(C)O.OCCN(CCO)CCO.OCCN(CCO)CCO.[Ti]`, the Potency entry was “inactive”.

With `COC1=CC(=O)O[C@@H](CCc2ccccc2)C1`, the Potency entry is “inactive”.

In the case of `ClP(Cl)(Cl)(Cl)Cl`, the Potency result is “inactive”.

On to `Cl/C=C\Cl`, for which the Potency result was “inactive”.

On to `CCCCCCC#N`, for which the Potency result was “inactive”.

Consider `COC(=O)c1cncn1C(C)c1ccccc1` (stereo not given), for which the Potency entry was “inactive”.

For the compound `O=C(O)C1(c2ccc3c(c2)OC[C@H](Cc2ccc(-c4ccccc4)cc2)[C@H]3O)CCCC1`, the Potency is 19.5 µM (active).

For `CCCCN(N=O)C(=N)N[N+](=O)[O-]`, the Potency result is “inactive”.

For `CNP(=O)(OC)Oc1ccc(C(C)(C)C)cc1Cl` (stereo not given), the Potency entry is “inactive”.

As to `O=Cc1ccc2c(c1)OCO2`, the Potency entry was “inactive”.

In the case of `C=C(C#N)CCC#N`, the Potency entry is “inactive”.

Turning to `O=C(NC(=O)c1c(F)cccc1F)Nc1ccc(OC(F)(F)C(F)OC(F)(F)F)c(Cl)c1` (stereo not given), the Potency result was “inactive”.

As to `O=[N+]([O-])c1ccccc1CCl`, the Potency entry was “inactive”.

Turning to `c1cc2ccc3cccc4ccc(c1)c2c34`, the Potency result was “inactive”.

In the case of `CN1C(=O)C(O)N=C(c2ccccc2)c2cc(Cl)ccc21` (stereo not given), the Potency result was “inactive”.

On to `CCCCCCCCOC(=O)c1ccc(C(=O)OCCCCCCCC)c(C(=O)OCCCCCCCC)c1`, for which the Potency result was “inactive”.

As for `c1ccc(C2CC2)c(OCC2=NCCN2)c1`, the Potency result was “inactive”.

As to `Cc1ccc(N)cc1C`, the Potency result was “inactive”.

In the case of `CCc1ccc(C(=O)NN(C(=O)c2cc(C)cc(C)c2)C(C)(C)C)cc1`, the Potency entry was “inactive”.

Take `CCOC(=O)CBr`: the Potency result is “inactive”.

For the compound `CC(C)(C)C(O)C(Oc1ccc(Cl)cc1)n1cncn1` (stereo not given), the Potency entry was “inactive”.

For `C=CCC1([C@H](C)CCC)C(=O)NC(=O)NC1=O`, the Potency entry was “inactive”.

For `O=C(O)C(F)(F)C(F)(F)C(F)(F)C(F)(F)C(F)(F)C(F)(F)C(F)(F)C(F)(F)C(F)(F)F`, the Potency result was “inactive”.

Turning to `BrCCCCBr`, the Potency result is “inactive”.

`CC(C)N(CCC(C(N)=O)(c1ccccc1)c1ccccn1)C(C)C` (stereo not given): the Potency entry is “inactive”.

On to `CNC(C)Cc1ccccc1OC` (stereo not given), for which the Potency result was “inactive”.

`Nc1ccc([N+](=O)[O-])cc1[N+](=O)[O-]`: the Potency result is “inactive”.

On to `CCCCOC(=O)c1ccccc1C(=O)OCc1ccccc1`, for which the Potency result is “inactive”.

Take `C=CCCl`: the Potency result was “inactive”.

For the compound `COC(N)=O`, the Potency entry is “inactive”.

With `O=C(N[C@H](c1ccccc1)[C@@H]1CN2CCC1CC2)c1c(Cl)ccc(C(F)(F)F)c1Cl`, the Potency entry was “inactive”.

In the case of `Brc1ccc(Oc2ccccc2)cc1`, the Potency result is “inactive”.

Take `NC(=O)C(Cl)(Cl)Cl`: the Potency entry was “inactive”.

`O=C(CCl)c1ccc(Cl)cc1Cl`: the Potency entry was “inactive”.

Regarding `Cc1ccccc1C(=O)Nc1cccc(OC(C)C)c1`, the Potency result was “inactive”.

For the compound `O=Cc1ccc(Cl)cc1Cl`, the Potency entry was “inactive”.

`CCCCCCCCCCOC(=O)c1ccccc1C(=O)OCCCCCCCCCC`: the Potency result is “inactive”.

Regarding `NCCCNCCCN`, the Potency entry was “inactive”.

Consider `COc1cc(Cl)c(OC)cc1Cl`, for which the Potency result is “inactive”.
